# Compounds without any hit were thinned out: in the full panel of roughly 83,000, 20% have a hit.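 Activity criterion: percent growth below 10, measured after cells in 96-well plates were exposed to a single compound concentration for 48 hours.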 Unmarked numbers belong to inactive results. Activity calls are given as the source filed them.
# System: NCI-H23 lung
# Test: NCI-60 one-dose screen, 48 h (100 = growth as untreated, 0 = no growth, -100 = all killed)
# Conditions: 10 µM unless noted
# Protocol: Growth inhibition of the NCI-H23 human Non-Small Cell Lung tumor cell line is measured as a screen for anti-cancer activity. Cells are grown in 96 well plates and exposed to the test compound for 48 hours. Compounds are tested at a single concentration, which is 10^-5 M for most compounds. The reported endpoint is percent growth (GI% or GIPRCNT), where numbers from 0 - 100% represent growth inhibition, and numbers from -100% - 0 represent cell death. For example, a value of 40 represents 60% growth inhibition. A value of 0 means no net growth occurred over the course of the experiment. A value of -40 indicates 40% of cells at the beginning of the experiment died by the end of the experiment. A value of -100 means all cells are dead at the end of the experiment.
# NCI-60 Human Tumor Cell Lines Screen was performed using the standard one-dose NCI protocol, which is described in more detail at https://dtp.cancer.gov/discovery_development/nci-60/default.htm.
# Compounds with GIPRCNT values below 10 were considered active. Activity score was based on GIPRCNT using the following formula: […]
# Score is 0 for GIPRCNT values of 100 or above, 50 for GIPRCNT values of 0, and 100 for GIPRCNT values of -100.
row,SMILES,growth
1,O=c1c2c(=NCCN3CCCC3)cc3c(=O)n(CCCN4CCOCC4)c(=O)c4ccc(c(O)n1CCCN1CCOCC1)c2c4-3,-49% (active)
2,COc1cc(Cn2cc(F)c(=O)[nH]c2=O)cc(OC)c1,103% [50 µM]
3,Cc1ccc2nc(NC(=O)CSC(=S)N3CCN(C)CC3)sc2c1,92.4%
4,COc1cc(/C=N/NC(=O)c2cnn3c2NC(c2ccccc2)C3)ccc1OC1CCCC1 (stereo not given),50%
5,CCCCC(O)Cn1ncc(C(=O)OCC)c1NC(=O)NCc1ccccc1C(F)(F)F (stereo not given),98.1%
6,O=S(=O)(Nc1ccc(Cl)c(Cl)c1)c1ccc(-c2cnc(C3CC3)o2)cc1,39.6%
7,COc1cc(-c2ccc3cc(OC)c(OC)c(OC)c3c2)cc(OC)c1OC,65.4%
8,COc1cc2oc(-c3ccc(O)cc3)cc(=O)c2c(O)c1I,99.6%
9,COc1ccccc1/C=C/C(=O)/C=C/c1ccccc1O,-11.3% (active)
10,COCCOC1=C(Cl)C(=O)c2ccccc2C1=O,29%
11,CCCCc1ccc(C(O)(CCN2CC3CCC(CC3)C2)c2ccccc2)cc1 (stereo not given),87.7%
12,COc1cc(/C=N/NC(=O)c2cnn3c2NC(c2ccccc2)C3)cc(OC)c1OC (stereo not given),102%
13,CCOC(=O)c1c(Cl)c2c(n1Cc1ccc(OC)cc1)-c1oncc1CCC2,86.5%
14,c1ccc2cc(Cn3c(-c4ccc5ccccc5c4)[n+](Cc4ccc5ccccc5c4)c4ccccc43)ccc2c1,-56.2% (active)
15,Cc1cc(NS(=O)(=O)c2ccc(NC(=O)COc3ccc(-c4cc5ccccc5[nH]4)cc3)cc2)no1,22.4%
16,c1ccc2cc(-c3n(Cc4ccc5ccccc5n4)c4ccccc4[n+]3Cc3ccc4ccccc4n3)ccc2c1,-16.5% (active)
17,COc1ccc(/C=N/OCC(O)CNCc2ccccc2)cc1OC1CCCC1 (stereo not given),106%
18,N#CC1=C(N)Oc2cc(N)ccc2C1c1ccc(F)cc1 (stereo not given),81.6%
19,Cc1cc(O)cc2c1[C@H]1CC[C@]3(C)[C@@H](O)CC[C@H]3[C@@H]1C=C2,90.5%
20,CCOC(=O)C1=C(C)N2C(=NC3=C(CCCC/C3=C\c3cc(OC)c(OC)c(OC)c3)C2c2cc(OC)c(OC)c(OC)c2)S1 (stereo not given),61.9%

row,SMILES,growth
1,CCCCCCCC/C=C\CCCCCCCCOc1cccc(CC(=O)NCC[N+]2(C)CCCC2)c1,75.9%
2,Clc1ccc2c(c1)C[C@H]1C[C@@H](c3cccs3)N2O1,106%
3,COc1cc2cc(Oc3ccc(NC(=O)Nc4ccc(Cl)c(C(F)(F)F)c4)cc3)c(C)nc2cc1OCCN1CCCCC1,-80.4% (active)
4,O=C(N/N=C(\CS(=O)(=O)c1ccccc1)c1cc2ccccc2oc1=O)c1ccccc1,97.9%
5,FC(F)(F)c1ccc2c(c1)n1cnnc1c1nncn21,103%
6,COc1ccc(/C=N/NC(=O)c2cnn3c2NC(c2ccccc2)C3)cc1OC1CCCC1 (stereo not given),98.8%
7,CCN(CC)c1ccc2c(c1)OS(=O)(=O)N=C2,95.6%
8,O=C1/C(=C/c2ccc([N+](=O)[O-])cc2)Oc2ccc(O)cc21,75.8%
9,COC(=O)c1c2c(c(C)[n+]([O-])c1C)C(=O)C=C(NCc1ccc(Cl)cc1)C2=O,-35.7% (active)
10,COc1ccccc1-n1c(SCc2cc(OC)c(OC)c(OC)c2)nc2ccc(Cl)cc2c1=O,36.1%
11,Cl.Fc1c[c-]c(-c2ccccn2)c(F)c1.[Pt].c1ccc([PH+](CC[PH+](c2ccccc2)c2ccccc2)c2ccccc2)cc1,-77.2% (active)
12,Clc1nc(-c2ccccn2)nc2sc3c(c12)CCCCCC3,82.4%
13,O=c1[nH]c(=S)[nH]c(=O)n1Cc1cccc2ccccc12,102%
14,O=c1[nH]c(-c2ccccn2)nc2sc3c(c12)CCCCCC3,48.7%
15,COc1ccc(/C=N/NC(=O)c2cnn(CC(O)Cc3ccccc3)c2N)cc1OC1CCCC1 (stereo not given),93.2%
16,CCCOC(=O)c1ccc2c(c1)[N+](=O)C(C(=O)c1ccccc1)=C(C(F)(F)F)[N+]2=O,-75.6% (active)
17,CC1(C)CC(=O)C2=C(C1)Nc1cc3c(cc1C2c1ccc(F)cc1)OCO3 (stereo not given),96%
18,COc1ccc(CSc2nc3cc(OC)c(OC)cc3c(=O)n2-c2ccc(Cl)cc2)cc1,102%
19,COc1ccc(-c2c(-c3cc4c(c(OC)c3OC)OCO4)noc2N)cc1,42.5%
20,Cc1nc2ccc(Cl)cc2n1C,107%
